MITF primary = inhibitors of human MITF | O75030 | inhibition, % at 2.6 µM | AlphaScreen MITF homodimerization, bead proximity signal | actives 0.91% (n = 650,000); in the data active = inhibition above about 50%;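 note: 0% = vehicle wells with protein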
Target sequence (O75030 whole entry, looked up): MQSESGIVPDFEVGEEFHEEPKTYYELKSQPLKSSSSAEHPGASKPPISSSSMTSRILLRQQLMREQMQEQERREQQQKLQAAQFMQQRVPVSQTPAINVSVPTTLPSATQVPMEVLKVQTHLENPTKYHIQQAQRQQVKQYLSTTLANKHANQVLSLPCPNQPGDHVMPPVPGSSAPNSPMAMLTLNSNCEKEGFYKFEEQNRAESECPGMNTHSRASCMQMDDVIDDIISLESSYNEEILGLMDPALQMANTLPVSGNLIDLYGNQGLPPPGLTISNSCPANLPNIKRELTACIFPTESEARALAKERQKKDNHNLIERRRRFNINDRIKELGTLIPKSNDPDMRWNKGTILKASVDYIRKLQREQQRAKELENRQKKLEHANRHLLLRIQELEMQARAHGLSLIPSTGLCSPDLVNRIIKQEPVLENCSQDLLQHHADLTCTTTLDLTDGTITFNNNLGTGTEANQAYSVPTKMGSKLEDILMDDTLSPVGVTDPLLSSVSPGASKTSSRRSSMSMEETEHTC
FBW7 activator = activators of human E3 ligase FBW7. Q969H0. AlphaScreen FBW7–phospho-cyclin E peptide binding, activator screen. normalized activity (activation), % at 26.1 µM. actives 0.13% (n = 650,000); in the data active = normalized activity above about 1.9%;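 note: purified mutant Fbw7 with reduced substrate affinity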
GPR151 activ = activators of human GPR151; Q8TDV0; PathHunter beta-arrestin GPR151 cells, luminescence; AID 1508602; actives 1% (n = 650,000); activation, % at 11.2 µM; in the data active = activation above about 4.9%;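 note: 0% = median of compound wells and 100% = cells with positive control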
TEAD-YAP block = TEAD-YAP interaction inhibition; AID 1259422; inhibition, % at 9.12 µM; HEK-TIYL cells, TEAD-Gal4/YAP UAS-luciferase luminescence; actives 1.4% (n = 640,000); in the data active = inhibition above about 32%;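 note: 0% = median of test compound wells and 100% = reference inhibitor wells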
The depositor's hits bear a star. An excerpt weighted towards active compounds, which were near 3.5% of everything screened.

SMILES | MITF primary | FBW7 activator | GPR151 activ | TEAD-YAP block
Cc1ccc(OCCN2CCOCC2)c(Cl)c1 | -7 | 0 | 2 | -4
CCOC(=O)c1[nH]c(C)c(C(=O)c2cc(F)ccc2F)c1C | 4 | 0 | 1 | 45*
COc1cc(/C=N/NC(=O)COc2ccc(C)cc2C)ccc1O | -14 | 1.9* | 0 | -8
CCOC(=O)N1CCc2c(sc(NCc3ccc(OC)cc3)c2C(=O)Nc2ccc(OC)cc2OC)C1 | -15 | 0 | 0 | 22
CC(C)n1c(CN(C)Cc2ccccc2)nc2c1c(=O)n(C)c(=O)n2C | 7 | 0 | 2 | 50*
O=C(CSc1nnc(-c2ccccc2O)n1-c1ccccc1)Nc1nccs1 | 2 | 0 | -1 | 54*
O=C(NC1CCCC1)C1CCC(=O)N1C1CCCCC1 (configuration not stated) | 4 | 0 | 4 | 4
CN(C)S(=O)(=O)c1cccc(C(=O)Nc2cccc(O)c2)c1 | -10 | 0 | 0 | 58*
COc1ccccc1CNC(=O)c1nn(C)c2c1COc1ccccc1-2 | 8 | 0 | 0 | -15
COc1ccc(C(=O)Nn2c(SCc3cccc([N+](=O)[O-])c3)nc3ccccc3c2=O)cc1 | 1 | 0 | 0 | 72*
COc1cc(Nc2cc(NCc3ccc4c(c3)OCO4)ncn2)cc(OC)c1OC | 12 | 0 | -1 | -1
c1ccc2c(Nc3nc(Nc4ccc(N5CCOCC5)cc4)c4[nH]cnc4n3)nccc2c1 | 14 | 0 | -1 | 38*
O=C(Nc1sccc1C(=O)Nc1cccc([N+](=O)[O-])c1)c1ccco1 | 3 | 0 | 2 | 39*
Cc1ccc2nc(-c3ccccc3Cl)cn2c1 | -6 | 0 | -7 | 93*
CCOC(=O)C1=C(C)N=c2s/c(=C/c3ccc(I)cc3)c(=O)n2C1c1c(OC)ccc2ccccc12 (configuration not stated) | 7 | 0 | 0 | 8
CCOC(=O)c1c(N)sc2c1CCN(C)C2 | 2 | 0 | 1 | 5
COc1cc(Nc2ncc(C)c(NCc3cccc(C(F)(F)F)c3)n2)cc(OC)c1OC | -5 | 0 | 1 | 54*
C=C(C)Cn1c(SCC(N)=O)nc2c1c(=O)[nH]c(=O)n2C | -14 | 0 | 1 | -6
CC(C)C(=O)N1CCC[C@@H](Cn2nc(-c3cccs3)ccc2=O)C1 | -4 | 0 | 1 | 69*
COc1cc(C2C3=C(CC(C)(C)CC3=O)OC3=C2C(=O)CC(C)(C)C3)ccc1OCc1ccc(F)cc1 | 21 | 2.0* | -2 | -5
COc1ccc(Cl)cc1NC(=O)CN1C(=O)CC(c2ccco2)Sc2ccccc21 (configuration not stated) | -3 | 0 | -1 | 45*
O=C(NCC1COc2ccccc2O1)c1cnc(N2CCN(c3ccccn3)CC2)c2ccccc12 (configuration not stated) | -6 | 0 | 0 | 41*
COc1ccccc1C1CC(=O)Nc2cc(C)c(C)cc21 (configuration not stated) | 14 | 0 | 2 | 57*
O=C(Nc1ccc2c(c1)OCCO2)c1ccccc1Br | -4 | 0 | -3 | 37*
C=CCn1c(SCC(=O)Nc2nccs2)nnc1-c1ccccc1O | -6 | 0 | 0 | 61*
SMILES | MITF primary | FBW7 activator | GPR151 activ | TEAD-YAP block
Cc1cc(NCCCN2CCCC2=O)nc(N2CCOCC2)n1 | 8 | 7.4* | -1 | -3
Cc1ccc(S(=O)(=O)C(CNC(=O)C(C)C)c2cccs2)cc1 (configuration not stated) | -8 | 0 | -1 | 1
COc1ccc(CNc2ccnc3c(-c4cncnc4)cnn23)cc1 | 15 | -1 | 2 | 44*
CN(C)Cc1ccccc1-c1cnc2c(Nc3cccc(C(F)(F)F)c3)nccn12 | -2 | 0 | 1 | 3
COc1ccc(C(=O)[C@@H]2[C@@H](c3ccsc3)C(C#N)(C#N)[C@H]3C=Cc4ccccc4N23)cc1 | 15 | 0 | 4 | 60*
Cc1cccc2c1CC(C)(C)NC2=S | 5 | 0 | -1 | 4
Fc1ccc2c(c1)nc(NCc1ccccc1)c1nccn12 | 13 | 0 | -3 | -9
CC(=O)Nc1ccc2nc(-c3ccc(OC(C)=O)cc3)sc2c1 | -4 | 0 | 0 | 78*
Fc1ccc(-c2cnc(N3CCC4(CC3)OCCO4)nc2)cc1 | 9 | 0 | -11 | 43*
c1ccc(N2CCN(Cc3cccc4ccccc34)CC2)nc1 | 2 | 0 | 1 | -2
O=C(COC(=O)c1ccccc1NC(=O)c1cccc([N+](=O)[O-])c1)c1ccccc1 | 5 | 0 | 1 | 5
COc1cc(/C=N/NC(=O)c2ccccc2NC(=O)c2ccc([N+](=O)[O-])cc2)ccc1O | -10 | 0 | -2 | 72*
O=C1NC(=S)S/C1=C\c1ccc(I)cc1 | 3 | 0 | 2 | -4
COC(=O)C(CC(C)C)NS(=O)(=O)c1c(C)cc(C)cc1C (configuration not stated) | 6 | 0 | 2 | 13
CN(C)c1ccc(/C=c2\sc3nc4ccccc4n3c2=O)cc1 | -10 | 0 | -1 | 74*
CCOC(=O)c1c(N)sc(C(=O)Nc2ccccc2C)c1C | -12 | 0 | -1 | -17
COc1ccc(-c2nc3cnccn3c2NC2CCCCC2)c(OC)c1 | -5 | 0 | 0 | -2
COC(C(=O)N1CCC(c2nnc(SCc3ccccc3)n2C)CC1)c1ccccc1 (configuration not stated) | -14 | 0 | 0 | -4
CCN1C(=O)/C(=C\c2cc(C)n(-c3ccccc3F)c2C)C(C(=O)OC)=C1C | 18 | 0 | -1 | 38*
Cc1ccc(NC(=O)CNCC(C)(C)N2CCOCC2)c(Cl)c1 | -1 | 0 | 0 | -2
Cc1cccc(C(=O)Nc2snc(Cl)c2C#N)c1 | 0 | 0 | 0 | 39*
CC(=O)c1c(C)[nH]c(C(=O)OCC(=O)NC2CCCc3ccccc32)c1C (configuration not stated) | -1 | 0 | -1 | 31
COc1ccccc1N(/C=C1\Sc2ccccc2C1=O)C(C)=O | 3 | 0 | 2 | 79*
COc1ccccc1N1CCN(c2nc(NCCO)c3cnn(C)c3n2)CC1 | 5 | 0 | 0 | 36*
O=C1C(c2ccnc3ccccc23)=C(O)c2ccccc21 | -12 | 0 | -2 | 53*
SMILES | MITF primary | FBW7 activator | GPR151 activ | TEAD-YAP block
CC(C)(C)c1ccc(C(=O)Nc2ccc(I)cc2)cc1 | 17 | 0 | 0 | 23
CCN1C(=O)C(O)(CC(=O)c2ccc(Br)cc2)c2ccccc21 (configuration not stated) | 1 | 0 | 0 | 3
O=C(NC(c1ccc(Cl)cc1)c1ccc2cccnc2c1O)C1CCCCC1 (configuration not stated) | 12 | 1 | -1 | 14
c1cncc(CNc2nc(Nc3nccc4ccccc34)nc3c2ncn3-c2ccsc2)c1 | 33 | 0 | 0 | 59*
NC(=O)NC(c1ccccc1)c1cccc(Cl)c1 (configuration not stated) | 17 | 1 | 0 | 1
CCn1c2ccccc2c2cc(/C=N/O)ccc21 | 14 | 1 | 0 | 12
O=C(O)c1cccc(COc2ccccc2Br)c1 | -4 | 0 | -10 | 65*
CC(=O)N1CCc2c(sc(NC(=O)c3cc(Cl)sc3Cl)c2C#N)C1 | -7 | 1 | 1 | 13
